Source: PubChem BioAssay AID1053 (University of Pittsburgh Molecular Library Screening Center, 2008)
Values joined by “and” are separate entries in the source; they are usually repeats but may differ in a detail not shown here. Equal entries are not always repeated.

Molecular target: Serine/threonine-protein kinase PLK1 (Homo sapiens) (UniProt P53350)
Test: Plk1 polo box domain binding inhibitors, SAR follow-up, biochemical, fluorescence polarization, purchased analogs (AID 1053)
Conditions: Plk1 PBD fluorescence polarization peptide binding; at 20 µM; hits give high values; call rule not given here

Chain of Serine/threonine-protein kinase PLK1 (Homo sapiens) (P53350 whole entry, looked up, the tested form may be a part): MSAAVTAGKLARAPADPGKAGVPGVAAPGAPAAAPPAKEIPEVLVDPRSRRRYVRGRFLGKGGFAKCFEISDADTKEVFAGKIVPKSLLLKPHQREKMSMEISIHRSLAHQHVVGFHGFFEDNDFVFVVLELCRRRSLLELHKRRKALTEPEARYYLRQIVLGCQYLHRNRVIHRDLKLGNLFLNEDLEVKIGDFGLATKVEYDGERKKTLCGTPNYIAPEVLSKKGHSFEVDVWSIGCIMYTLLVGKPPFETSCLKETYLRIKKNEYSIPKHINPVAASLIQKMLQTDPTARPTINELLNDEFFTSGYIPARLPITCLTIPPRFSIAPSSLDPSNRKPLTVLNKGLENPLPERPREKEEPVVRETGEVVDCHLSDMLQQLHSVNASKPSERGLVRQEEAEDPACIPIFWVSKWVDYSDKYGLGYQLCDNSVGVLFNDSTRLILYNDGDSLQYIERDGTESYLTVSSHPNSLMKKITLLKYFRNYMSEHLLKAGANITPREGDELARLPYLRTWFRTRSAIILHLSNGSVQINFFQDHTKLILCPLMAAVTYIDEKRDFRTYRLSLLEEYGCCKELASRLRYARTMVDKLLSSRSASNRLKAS

inhibition, inactive:
CCOC(=O)c1ccc(NC(=O)c2ccc3nc(N)sc3c2)cc1 -36.9%
O=c1[nH]c(=O)c2nc(-c3ccc(Cl)cc3)cnc2[nH]1 -45.5%
CCOC(=O)c1ccc(N=Cc2c(O)n(-c3ccc(C)cc3)c(=O)[nH]c2=O)cc1 -22.9%
CC(=O)c1ccc(N(CN2C(=O)c3ccc([N+](=O)[O-])cc3C2=O)C(C)=O)cc1 -32.8%
CN(C)c1ccc(-c2nnc3c(n2)c(=O)n(C)c(=O)n3C)cc1 -22%
CCCCCOC(=O)c1ccc(NC(=O)c2ccc([N+](=O)[O-])cc2)cc1 28.2%
Cn1nc(-c2ccc(F)cc2)nc2c(=O)n(C)c(=O)nc1-2 3.86%
CCOC(=O)c1ccc(NC(=O)c2ccc3snnc3c2)cc1 -21.6% and -22.3%
CCCCCC(=O)N(CN1C(=O)c2ccccc2C1=O)c1ccccc1OC -35.4%
CCOC(=O)c1ccc(N=Cc2c(O)[nH]c(=O)[nH]c2=O)cc1 49.9%
CC(=O)N(CN1C(=O)c2ccccc2C1=O)c1cccc(C)c1 -35.8%
CCCOC(=O)c1ccc(NC(=O)c2ccc(OC)c([N+](=O)[O-])c2)cc1 -17.9%
COC(=O)c1ccc(NC(=O)c2cc(-c3ccc(C)o3)nc3ccccc23)cc1 25.4%
CC(=O)Oc1c(Cl)c(N2CCOCC2)c(OC(C)=O)c2ccccc12 -39.3%
CCCCCC(=O)N(CN1C(=O)c2ccccc2C1=O)c1ccc(OCc2ccccc2)cc1 -7.17%
CCCCOC(=O)c1ccc(N=Cc2c(O)[nH]c(=O)[nH]c2=O)cc1 44.5%
CCn1nc(-c2ccccc2Br)nc2c(=O)n(C)c(=O)nc1-2 34.5%
CCOC(=O)c1ccc(NC(=O)c2cc(=O)[nH]c3ccccc23)cc1 -81.3%
CCOC(=O)c1ccc(NC(=O)C2CC(=O)NC(=NC)S2)cc1 (configuration not stated) -37.5%
CC(=O)N(CN1C(=O)c2ccccc2C1=O)c1ccc(F)cc1 -46.9%
O=C1NC(=O)C(=Cc2ccccc2OCCOc2ccccc2)C(=O)N1 -20.6%
CCCOC(=O)c1ccc(NC(=O)c2cc(-c3cccs3)nc3c(C)c(Cl)ccc23)cc1 36.6%
